Experiment in all cases: log2 fold change, soluble protein after heating vs DMSO (PISA); higher = thermal stabilisation; K562 lysate, 10 uM; active = over 0.2 and 3.5 SD of the protein, either way, in both replicates (recomputed)
Compound in assay [1]: NCC(=O)Nc1ccc(-n2nc(C(F)(F)F)cc2-c2ccc3c(ccc4ccccc43)c2)cc1
The method, boiled down: (§1)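 K562 pellets were dounce-homogenised in PBS pH 7.4 containing 1 mM MgCl2, and the crude extract, at 1 mg/mL protein, was exposed to 10 μM compound for 30 min. Aliquots were heated for 3 min across 48°C-58°C, pooled, brought to 0.5% NP-40 at 4°C and spun at 21,000xg for 90 min, with the supernatant taken as soluble protein. TMTpro 16plex LC-MS/MS with equalised channel sums quantified that protein. Values are log-two fold changes in thermal stability relative to solvent controls, taken from duplicates.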

Compound in the next assay: O=C(CCCCCCC(=O)Nc1ccccc1)NO [vorinostat]
A digest of the protocol:
as §1

Compound in another assay: O=C(O)c1ccc2c(c1)nc(Nc1cccc(Cl)c1)c1ccncc12 [silmitasertib]
The method, boiled down: as §1

Compound in the next assay: c1cn2cc(-c3ccc4cn[nH]c4c3)nc(Nc3ccc(N4CCOCC4)cc3)c2n1 [entospletinib]
The method, boiled down:
as §1

Compound in assay [2]: O=C1NC(=O)C(c2cnc3ccccn23)=C1c1cn2c3c(cc(F)cc13)CN(C(=O)N1CCCCC1)CC2
A digest of the protocol: as §1

The full data set covers some 8,800 targets. This sample favours those with a hit. About 0.5% of all pairs of compound and target were hits. Unmarked numbers belong to inactive results.

Chain of UniProt O60906 (O60906 whole entry, looked up): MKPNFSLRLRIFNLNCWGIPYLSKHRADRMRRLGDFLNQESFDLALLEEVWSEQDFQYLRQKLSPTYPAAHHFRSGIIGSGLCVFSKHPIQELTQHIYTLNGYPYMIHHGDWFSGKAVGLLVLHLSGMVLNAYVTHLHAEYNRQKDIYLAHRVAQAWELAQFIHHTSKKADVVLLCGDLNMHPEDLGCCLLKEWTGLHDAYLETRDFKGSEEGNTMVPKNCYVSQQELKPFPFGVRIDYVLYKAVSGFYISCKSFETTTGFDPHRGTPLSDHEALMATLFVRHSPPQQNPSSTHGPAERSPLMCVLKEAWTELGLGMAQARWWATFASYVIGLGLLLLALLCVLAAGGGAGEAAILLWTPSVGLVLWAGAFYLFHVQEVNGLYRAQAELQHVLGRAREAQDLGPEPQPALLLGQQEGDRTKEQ
Chain of UniProt Q96R06 (Q96R06 whole entry, looked up): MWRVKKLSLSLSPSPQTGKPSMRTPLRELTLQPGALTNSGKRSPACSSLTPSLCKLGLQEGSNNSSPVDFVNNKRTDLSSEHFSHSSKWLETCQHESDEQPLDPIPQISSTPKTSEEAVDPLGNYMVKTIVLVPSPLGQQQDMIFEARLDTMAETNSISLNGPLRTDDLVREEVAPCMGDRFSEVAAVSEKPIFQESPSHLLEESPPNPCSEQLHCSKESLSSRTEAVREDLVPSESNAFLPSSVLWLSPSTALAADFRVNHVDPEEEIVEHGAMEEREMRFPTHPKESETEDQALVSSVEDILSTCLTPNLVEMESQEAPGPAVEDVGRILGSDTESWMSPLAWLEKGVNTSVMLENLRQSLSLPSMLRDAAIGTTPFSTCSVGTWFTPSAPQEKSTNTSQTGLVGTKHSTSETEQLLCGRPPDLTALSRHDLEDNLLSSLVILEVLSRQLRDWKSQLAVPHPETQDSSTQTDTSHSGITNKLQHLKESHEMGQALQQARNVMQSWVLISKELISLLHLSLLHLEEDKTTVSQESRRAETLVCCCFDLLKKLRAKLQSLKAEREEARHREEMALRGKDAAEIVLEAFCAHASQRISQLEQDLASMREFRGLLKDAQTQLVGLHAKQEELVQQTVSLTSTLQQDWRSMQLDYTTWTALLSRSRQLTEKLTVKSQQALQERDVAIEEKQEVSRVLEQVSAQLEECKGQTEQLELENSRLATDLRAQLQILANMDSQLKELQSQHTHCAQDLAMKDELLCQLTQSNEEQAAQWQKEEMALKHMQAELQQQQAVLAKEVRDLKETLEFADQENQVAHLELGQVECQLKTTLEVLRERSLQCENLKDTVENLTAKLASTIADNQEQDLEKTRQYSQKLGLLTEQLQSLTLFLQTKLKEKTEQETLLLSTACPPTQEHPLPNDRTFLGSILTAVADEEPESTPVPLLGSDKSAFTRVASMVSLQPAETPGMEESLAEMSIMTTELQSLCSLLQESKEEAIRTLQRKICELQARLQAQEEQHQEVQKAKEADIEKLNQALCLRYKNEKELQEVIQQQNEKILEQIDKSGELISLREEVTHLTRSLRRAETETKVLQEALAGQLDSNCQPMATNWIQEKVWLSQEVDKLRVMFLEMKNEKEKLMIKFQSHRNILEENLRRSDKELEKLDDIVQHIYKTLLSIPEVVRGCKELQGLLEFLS
Chain of UniProt P51532 (P51532 whole entry, looked up): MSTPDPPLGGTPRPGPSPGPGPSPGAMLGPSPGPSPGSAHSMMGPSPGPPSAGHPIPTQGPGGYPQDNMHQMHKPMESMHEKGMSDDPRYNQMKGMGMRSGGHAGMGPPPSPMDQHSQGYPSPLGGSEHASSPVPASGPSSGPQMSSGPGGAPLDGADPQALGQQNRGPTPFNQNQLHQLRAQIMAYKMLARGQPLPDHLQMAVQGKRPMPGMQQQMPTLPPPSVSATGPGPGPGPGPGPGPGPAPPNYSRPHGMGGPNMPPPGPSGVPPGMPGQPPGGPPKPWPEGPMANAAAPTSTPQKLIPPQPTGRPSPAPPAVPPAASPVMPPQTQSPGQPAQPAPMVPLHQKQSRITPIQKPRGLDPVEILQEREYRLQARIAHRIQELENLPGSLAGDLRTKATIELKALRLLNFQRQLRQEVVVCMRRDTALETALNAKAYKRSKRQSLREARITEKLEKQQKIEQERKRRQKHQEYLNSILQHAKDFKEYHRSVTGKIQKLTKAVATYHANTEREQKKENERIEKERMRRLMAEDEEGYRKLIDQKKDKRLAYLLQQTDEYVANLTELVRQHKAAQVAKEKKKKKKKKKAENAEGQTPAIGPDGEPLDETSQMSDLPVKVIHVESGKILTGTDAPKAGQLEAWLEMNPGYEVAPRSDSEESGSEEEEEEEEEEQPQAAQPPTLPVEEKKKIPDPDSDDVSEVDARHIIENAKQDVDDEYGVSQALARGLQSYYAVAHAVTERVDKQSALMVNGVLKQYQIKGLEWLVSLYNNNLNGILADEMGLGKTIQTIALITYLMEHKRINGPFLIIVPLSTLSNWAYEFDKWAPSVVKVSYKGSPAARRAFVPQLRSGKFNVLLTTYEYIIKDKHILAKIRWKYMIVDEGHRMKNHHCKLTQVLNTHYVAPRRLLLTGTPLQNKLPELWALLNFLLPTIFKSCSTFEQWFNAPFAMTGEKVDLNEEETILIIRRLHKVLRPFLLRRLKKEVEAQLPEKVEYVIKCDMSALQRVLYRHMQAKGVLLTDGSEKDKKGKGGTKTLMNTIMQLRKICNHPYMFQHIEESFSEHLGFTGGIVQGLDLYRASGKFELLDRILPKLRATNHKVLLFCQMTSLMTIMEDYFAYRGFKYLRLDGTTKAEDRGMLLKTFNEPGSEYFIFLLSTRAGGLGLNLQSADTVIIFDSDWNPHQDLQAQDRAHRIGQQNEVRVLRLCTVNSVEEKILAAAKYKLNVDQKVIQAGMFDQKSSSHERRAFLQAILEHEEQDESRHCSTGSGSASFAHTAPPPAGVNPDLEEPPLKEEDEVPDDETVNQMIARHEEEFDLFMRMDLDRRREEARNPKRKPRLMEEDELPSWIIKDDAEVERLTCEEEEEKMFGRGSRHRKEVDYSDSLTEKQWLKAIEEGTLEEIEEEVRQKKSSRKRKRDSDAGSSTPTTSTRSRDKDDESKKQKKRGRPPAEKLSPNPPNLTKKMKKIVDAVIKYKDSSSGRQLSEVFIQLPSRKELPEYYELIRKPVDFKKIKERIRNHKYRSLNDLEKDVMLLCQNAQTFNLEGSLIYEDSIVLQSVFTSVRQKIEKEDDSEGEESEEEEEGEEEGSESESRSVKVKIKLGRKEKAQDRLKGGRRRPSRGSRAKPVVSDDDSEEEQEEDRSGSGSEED
Chain of UniProt Q96EX1 (Q96EX1 whole entry, looked up): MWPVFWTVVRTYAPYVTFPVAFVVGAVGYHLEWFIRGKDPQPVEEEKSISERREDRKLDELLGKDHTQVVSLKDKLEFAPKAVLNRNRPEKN
Chain of UniProt Q9UL54 (Q9UL54 whole entry, looked up): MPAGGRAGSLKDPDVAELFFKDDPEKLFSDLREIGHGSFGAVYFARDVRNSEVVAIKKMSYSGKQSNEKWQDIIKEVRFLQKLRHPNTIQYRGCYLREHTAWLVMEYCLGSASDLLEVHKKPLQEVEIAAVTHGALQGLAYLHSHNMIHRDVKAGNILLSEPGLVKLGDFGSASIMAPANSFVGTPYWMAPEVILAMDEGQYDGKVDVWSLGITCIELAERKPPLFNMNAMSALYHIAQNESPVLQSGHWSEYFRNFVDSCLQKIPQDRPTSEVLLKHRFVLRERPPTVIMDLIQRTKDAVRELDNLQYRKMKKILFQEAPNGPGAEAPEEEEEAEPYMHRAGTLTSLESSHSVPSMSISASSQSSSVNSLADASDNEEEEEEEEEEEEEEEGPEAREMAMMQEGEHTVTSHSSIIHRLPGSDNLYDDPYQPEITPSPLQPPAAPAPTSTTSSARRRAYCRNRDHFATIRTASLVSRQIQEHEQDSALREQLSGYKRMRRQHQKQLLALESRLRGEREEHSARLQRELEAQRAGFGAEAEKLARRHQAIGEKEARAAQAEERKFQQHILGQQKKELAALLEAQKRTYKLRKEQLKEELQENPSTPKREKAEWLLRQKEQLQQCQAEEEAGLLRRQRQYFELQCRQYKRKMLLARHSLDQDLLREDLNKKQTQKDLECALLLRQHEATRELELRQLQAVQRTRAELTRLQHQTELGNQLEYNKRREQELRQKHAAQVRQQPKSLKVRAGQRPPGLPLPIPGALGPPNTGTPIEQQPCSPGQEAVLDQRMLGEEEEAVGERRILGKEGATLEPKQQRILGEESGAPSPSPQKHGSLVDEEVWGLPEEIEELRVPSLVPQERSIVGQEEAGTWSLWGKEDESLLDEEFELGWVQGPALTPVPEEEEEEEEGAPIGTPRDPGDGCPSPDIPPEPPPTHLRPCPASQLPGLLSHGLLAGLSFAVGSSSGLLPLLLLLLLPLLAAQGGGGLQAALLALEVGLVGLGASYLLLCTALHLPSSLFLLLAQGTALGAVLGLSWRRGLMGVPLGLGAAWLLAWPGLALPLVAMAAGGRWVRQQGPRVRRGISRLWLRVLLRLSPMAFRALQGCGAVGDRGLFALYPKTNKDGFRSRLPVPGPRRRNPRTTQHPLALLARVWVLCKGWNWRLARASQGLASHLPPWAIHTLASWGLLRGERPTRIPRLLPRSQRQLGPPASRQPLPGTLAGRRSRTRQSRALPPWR
Chain of UniProt O60225 (O60225 whole entry, looked up): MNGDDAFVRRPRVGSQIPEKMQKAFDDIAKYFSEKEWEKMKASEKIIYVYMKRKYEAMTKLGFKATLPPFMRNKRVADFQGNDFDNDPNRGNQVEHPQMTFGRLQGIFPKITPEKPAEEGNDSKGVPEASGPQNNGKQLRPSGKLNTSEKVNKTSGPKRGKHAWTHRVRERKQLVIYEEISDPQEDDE
Chain of UniProt Q16637 (Q16637 whole entry, looked up): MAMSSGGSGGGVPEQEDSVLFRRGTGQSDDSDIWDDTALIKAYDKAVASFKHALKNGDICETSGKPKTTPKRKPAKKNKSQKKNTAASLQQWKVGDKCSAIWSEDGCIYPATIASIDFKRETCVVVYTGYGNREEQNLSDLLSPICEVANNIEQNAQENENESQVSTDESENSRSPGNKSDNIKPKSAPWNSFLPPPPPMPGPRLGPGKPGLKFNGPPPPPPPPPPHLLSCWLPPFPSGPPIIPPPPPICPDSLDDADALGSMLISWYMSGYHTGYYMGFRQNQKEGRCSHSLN

For the target SSX5 isoform 2 (UniProt O60225), the log2 fold change in assay [1] is -0.111; in the assay with vorinostat it was -0.059; with silmitasertib, 0.091; with entospletinib, -0.035.
As to SIX5 (UniProt Q8N196), the log2 fold change with vorinostat is 0.162; with silmitasertib, -0.011; in assay [2] it was -0.097.
With SMN1 (UniProt Q16637), the log2 fold change in assay [1] was -0.014; with vorinostat, -0.278 (active); in the assay with silmitasertib it was 0.035; in assay [2], 0.052; in the assay with entospletinib it was -0.024.
In the case of SIN3B (UniProt O75182), the log2 fold change was 0.195 in assay [1], 0.559 in assay [2] and -0.089 in the assay with entospletinib.
In the case of SLC39A13 (UniProt Q96H72), the log2 fold change in the assay with vorinostat was -0.064; in the assay with silmitasertib, -0.092.
Take SMARCA4 isoform 4 (UniProt P51532): the log2 fold change with vorinostat was 0.166; with silmitasertib, -0.198; in assay [2], 0.119; in the assay with entospletinib, -0.083.
As to TAOK2 (UniProt Q9UL54), the log2 fold change is 0.015 in assay [1], -0.051 in assay [2] and 0.01 with entospletinib.
Turning to SPPL2A (UniProt Q8TCT8), the log2 fold change in assay [1] is 0.407; with vorinostat, -0.106; with silmitasertib it was -0.069; in assay [2], 0.047; with entospletinib it was 0.141.
As to TAF1B (UniProt Q53T94), the log2 fold change was 0.673 (active) in assay [1], -0.044 in assay [2] and -0.026 with entospletinib.
With STAU1 isoform 3 (UniProt O95793), the log2 fold change is -0.076 with vorinostat, -0.103 in the assay with silmitasertib and -0.156 in assay [2].
For SHB (UniProt Q15464), the log2 fold change was -0.356 (active) in the assay with vorinostat, 0.117 with silmitasertib and 0.044 in assay [2].
As to TAF6L (UniProt Q9Y6J9), the log2 fold change in assay [1] was -0.022; with vorinostat, -0.086; in the assay with silmitasertib, 0.013; in assay [2] it was -0.033; with entospletinib, -0.08.
The matching figures for SMIM12 (UniProt Q96EX1): -0.044, 0.174, -0.003, -0.025 and -0.058.
Turning to SLC41A1 (UniProt Q8IVJ1), the log2 fold change in the assay with vorinostat is 0.06; with silmitasertib, -0.063; in assay [2], -0.37 (active); in the assay with entospletinib, 0.007.
On to SMPD2 (UniProt O60906), for which the log2 fold change with vorinostat was 0.261; with silmitasertib it was -1.47 (active); with entospletinib, 0.058.
For the target SLC22A18 (UniProt Q96BI1), the log2 fold change is -0.136 in assay [1]; -0.044 in the assay with vorinostat; 0.006 in the assay with silmitasertib; 0.004 in assay [2]; 0.013 in the assay with entospletinib.
Turning to SPAG1 (UniProt Q07617), the log2 fold change is 0.227 in assay [1] and -0.061 in assay [2].
As for SZT2 (UniProt Q5T011), the log2 fold change with vorinostat was 1.2 (active); with silmitasertib, -0.081; with entospletinib it was -0.1.
Consider SLC35A3 isoform 2 (UniProt Q9Y2D2), for which the log2 fold change is -0.022 in assay [1]; 0.091 with vorinostat; -0.07 with silmitasertib; 0.019 in assay [2]; 0 with entospletinib.
Regarding SRC isoform 2 (UniProt P12931), the log2 fold change was 0.073 with vorinostat, -0.069 with silmitasertib and -0.111 in the assay with entospletinib.
As for SMIM1 (UniProt B2RUZ4), the log2 fold change with vorinostat was 0.177; in the assay with silmitasertib, -0.076; in assay [2], 0.12; with entospletinib it was 0.042.
On to SLC25A25 isoform 3 (UniProt Q6KCM7), for which the log2 fold change in assay [1] is 0.016; with vorinostat it was 0.054; with silmitasertib, 0.02; in assay [2], -0.036; in the assay with entospletinib it was 0.001.
The matching figures for TARBP1 (UniProt Q13395): -0.151, -0.608 (active), 0.097, 0.017 and 0.028.
For SPAG5 (UniProt Q96R06), in that order: 0.038, -0.298 (active), 0.042, -0.007 and 0.008.
For SLC27A2 (UniProt O14975), in that order: -0.108, -0.237, 0.08, 0.367 and -0.023.
Regarding STK38L (UniProt Q9Y2H1), the log2 fold change with vorinostat is -0.162; in the assay with silmitasertib it was 0.184; in assay [2], 0.022; with entospletinib it was 0.043.
SNAPC2 (UniProt Q13487): the log2 fold change with vorinostat is -0.631 (active); in the assay with silmitasertib, -0.122; in assay [2], -0.086.
For the target SLC16A1 (UniProt P53985), the log2 fold change is 0.004 in assay [1]; -0.62 (active) with vorinostat; -0.012 with silmitasertib; -0.01 in assay [2]; 0.012 with entospletinib.
Consider TARDBP (UniProt K7EN94), for which the log2 fold change is 0.1 in assay [1] and -0.166 with entospletinib.

These data come from the supplement of paper PMC10849652.
